# NPC1 promoter act – activates the NPC1 promoter; Huh7 NPC1 promoter luciferase reporter, 24 h; AID 485313; hit rate 2.4% among 320,000; Potency, µM (titrated, usually from 9.22 µM), without a hit: top-dose activation, most hits filed as activators; note: % of control where 0% means no effect; nearly all actives have a fitted effect of over 60% in size
#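 Cells: Huh7 expressing luciferase under the NPC1 promoter, 1500/well. Seeded 2 h, compound added, incubated 24 h at 37 °C. Luciferase reagent, 10 min ambient, then luminescence.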
# SMN2 splice up – enhancers of SMN2 splice variant expression; HEK293 SMN2-luciferase splicing reporter, luminescence, 30-36 h; hit rate 2.8% among 210,000; Potency, µM (doses to about 46.1 µM), without a hit: at the top dose activity change, positive = activation, actives largely listed as activators; note: % of control where 0% means no effect; nearly all actives have a fitted effect of over 55% in size
#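 HEK293 cells carry an SMN2 minigene-luciferase reporter in which exon 7 inclusion puts luciferase in frame. Cells were seeded at 2000 cells/well, attached for 10-12 hours, then exposed to compounds for 30-36 hours at 37C before ONE-Glo luminescence.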
# ELG1 genotox – inducers of genotoxicity in HEK293T ELG1-luciferase cells. HEK293T ELG1-luciferase reporter, luminescence, 16 h. Potency, µM (highest dose often 46 µM), for inactives: at the top dose activity change, positive = activation, usual class: activators. hit rate 1.3% among 330,000. AID 504466; note: % of control where 0% means no effect; nearly all actives have a fitted effect of over 60% in size
#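 Cells (2,000/well) expressing the ELG1-luciferase fusion are dosed by pin tool and kept 16 hr at 37 °C, 5% CO2. Signal comes from ONE-Glo luciferase reagent after 30 min at room temperature.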
# uPA generation – inhibitors of cell surface uPA generation. hit rate 0.31% among 330,000. AID 540303. Potency, µM (highest dose often 38.3 µM), inactives show at the highest dose activity change, negative = inhibition, usual class: inhibitors. cell surface uPA generation assay, qHTS; active = well fitted inhibition curve with a large enough effect; inconclusive = small, poorly fitted or top-dose-only effect; inactive = no such curve, though single readings can be large or run the other way; tested in mouse RAW 264.7 cells; note: % is set by controls: 0 for no effect and ±100 for the full control effect; nearly all actives have a fitted effect of over 55% in size
# FLuc counter – inhibits or activates purified firefly luciferase, miR-21 counter-screen; Potency, µM (series often up to 57.5 µM), inactives show at the highest dose activity change, negative = inhibition, hits mostly inhibitors; hit rate 6.9% among 360,000; AID 588342; P08659; purified FLuc, Km substrates, luminescence inhibition;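 note: plate controls were vehicle for no effect and reference inhibitor for full effect; nearly all actives have a fitted effect of over 55% in size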
# Target sequence (P08659 whole entry, looked up): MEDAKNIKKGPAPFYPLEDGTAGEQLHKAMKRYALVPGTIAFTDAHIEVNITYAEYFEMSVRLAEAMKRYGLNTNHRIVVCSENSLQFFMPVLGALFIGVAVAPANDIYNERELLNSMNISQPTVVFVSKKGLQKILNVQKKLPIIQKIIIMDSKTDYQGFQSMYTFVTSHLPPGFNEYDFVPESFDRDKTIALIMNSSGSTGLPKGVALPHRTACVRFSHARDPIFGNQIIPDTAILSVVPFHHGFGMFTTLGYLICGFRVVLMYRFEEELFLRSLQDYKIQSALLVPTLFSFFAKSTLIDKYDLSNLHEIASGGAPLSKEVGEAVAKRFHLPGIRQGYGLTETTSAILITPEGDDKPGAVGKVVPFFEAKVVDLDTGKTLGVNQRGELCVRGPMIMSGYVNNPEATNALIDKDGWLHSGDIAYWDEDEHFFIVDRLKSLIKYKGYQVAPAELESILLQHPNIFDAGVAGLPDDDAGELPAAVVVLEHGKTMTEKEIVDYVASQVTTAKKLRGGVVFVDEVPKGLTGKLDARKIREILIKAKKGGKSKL
#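 Purified P. pyralis luciferase (10nM final) with 10uM D-luciferin and 10uM ATP (Km levels) in 50mM Tris acetate pH 7.5, 10mM Mg acetate, 0.01% Tween-20, 0.05% BSA; qHTS 6-point titration, ~60 µM downward; luminescence read.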
# Rab9 promoter act – activators of Rab9 promoter. Huh7 Rab9 promoter-luciferase reporter, luminescence, 24 h. Potency, µM (highest dose often 9.22 µM), without a hit: at the highest dose activation, negative = inhibition, most hits filed as activators. hit rate 2.8% among 320,000. AID 485297; note: % of control where 0% means no effect; nearly all actives have a fitted effect of over 60% in size
#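 Luciferase signal after 10 min detection reagent at ambient indicates Rab9 promoter upregulation; stably transfected Huh7 cells were treated 24 h with compound in DMSO at 37 °C, 5% CO2.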
# Active calls of the source: *; ? = inconclusive; nt = no result given; [ ] = another dose, or the depositor's remark. Rows were chosen to be rich in hits. Some 7.3% of all compounds tested hit in one or more screens of this group. Unless noted, calls come from the whole dose curve; as a rule, active = well fitted curve in the direction sought with a large enough effect; inconclusive = small, poorly fitted or top-dose-only effect, or another doubt; inactive = no such curve, though single readings can be large; an effect the other way counts as inactive or inconclusive. Potency is the fitted concentration of half-maximal effect.
SMILES,NPC1 promoter act,SMN2 splice up,ELG1 genotox,uPA generation,FLuc counter,Rab9 promoter act
CC(=O)[C@@]1(O)CC[C@H]2C3CCC4=CC(=O)CC[C@]4(C)C3CC[C@@]21C (stereo partly specified),nt,-10%,nt,nt,nt,nt
COc1ccc(-c2cc(=NCCCCCC(=O)O)c3cc(C)ccc3o2)cc1,-1%,8%,?,-1%,3%,-6%
Cc1ccc(CNC(=O)c2ccccc2NC(=O)c2nsc3ccccc23)cc1,nt,nt,nt,nt,17µM*,nt
CCC(Oc1cc(Cl)ccc1Cl)C(=O)N1CCC2(CC1)OCCO2 (stereo unspecified),0.89µM*,nt,?,8%,11µM*,1.8µM*
COc1ccc(OC)c(N=Cc2c(O)n(Cc3ccccc3)c(=S)[nH]c2=O)c1,3%,nt,-6%,4%,1%,0%
COC(C)(C)C,nt,5%,nt,nt,nt,nt
CN(C)C(=O)Oc1ccc(OCc2nc3ccccc3[nH]2)cc1,?,7.1µM*,?,-8%,1.5µM*,0.45µM*
CCOC(=O)C1(Cc2ccc(Cl)cc2)CCN(C(C)Cc2ccc(O)c(OC)c2)CC1 (stereo unspecified),-14%,nt,-2%,?,0%,-16%
c1nc[nH]n1,nt,-4%,nt,nt,nt,nt
CN1CCc2c(C#N)c(Cl)nc(Cl)c2C1,2%,15%,2%,11µM*,4%,-6%
C[C@@H]1[C@@H](C)N1C[C@H](O)Cn1ccnc1[N+](=O)[O-] (stereo partly specified),nt,0%[9.22 µM],nt,nt,nt,nt
CN(C)C(=O)Oc1ccc(OC(=O)N(C)C)cc1,-5%,22%,2%,-7%,3%,?
COc1ccc(C(=O)CCNc2ccc(F)cc2)cc1,?,nt,?,-11%,?,2.8µM*
CC[C@]1(O)CC(O[C@@H]2CC(N(C)C)C(O)C(C)O2)c2c(cc3c(c2O)C(=O)c2c(O)cccc2C3=O)C1C(=O)OC (stereo partly specified),nt,0.79µM*,nt,nt,nt,nt
CCN1C(=O)C(=Cc2cc(C)n(C3CC3)c2C)C(=O)N(CC)C1=S,-4%,0%,2%,-4%,-2%,0%
CC(=O)n1cc(C=C2C(=O)NC(=O)NC2=O)c2ccccc21,-3%,nt,1%[9.26 µM],4%,15µM*,1%
COc1ccc2[nH]c3c(c2c1)CCN1C(=O)C(CC(=O)NCc2ccco2)C[C@H](C(=O)N(C(C)C)C(C)C)[C@@]31C (stereo partly specified),nt,nt,0%,?,nt,nt
COc1ccccc1N,nt,-6%,nt,nt,nt,nt
O=C1NC(=S)NC(=O)C12C(c1ccccc1)NC(=S)NC2c1ccccc1 (stereo unspecified),0%,5%,-1%,-2%,-9%,-1%
CCOC(=O)c1sc(=NC(=O)c2ccc(C)c(C)c2)n(C)c1C,3.2µM*,-42%,12µM*,-1%,?,2µM*
Cc1cc(N2CCOCC2)nc2ccc(NC(=O)CCC(=O)N3CCC4(CC3)OCCO4)cc12,26%,nt,12%,-1%,15µM*,19%
O=c1[nH]c(=S)[nH]c(O)c1N=Nc1cccc(S(=O)(=O)N2CCOCC2)c1,1%,nt,1%,-2%,2%,-1%
Oc1cccc(Cl)c1,nt,-1%,nt,nt,nt,nt
O=C(CF)NC(NC(=S)Nc1cccc([N+](=O)[O-])c1)C(Cl)(Cl)Cl (stereo unspecified),-8%,15%,-12%,-26%,-3%,-3%
CC(C)CN1CC[C@@]2(CCCN(C(=O)Oc3ccccc3)C2)C1,nt,-7%,nt,nt,nt,nt
SMILES,NPC1 promoter act,SMN2 splice up,ELG1 genotox,uPA generation,FLuc counter,Rab9 promoter act
CCOc1ccc(-c2cc(C(=O)N3CCN(c4cccc(C(F)(F)F)c4)CC3)c3ccccc3n2)cc1,nt,nt,nt,nt,2.4µM*,nt
Cc1cc(/C=C2\C(=O)NC(=S)N(C)C2=O)c(C)n1C1CCCCC1,-2%,1%,?,0%,0.48µM*,-4%
COc1ccc(-c2cc(=Nc3cccc(C(=O)O)c3)c3cc(C)ccc3o2)cc1,-1%,nt,5.8µM*,-7%,9.5µM*,?
Cc1ccc(NC(=O)c2cnc3sc(N4CCOCC4)nn3c2=O)cc1N(C)C,nt,-11%,nt,nt,?,nt
O=C(/C=C/c1cccc([N+](=O)[O-])c1)Nc1ccccn1,?,27%,16%,?,-1%,2.8µM*
CCCCOC(C)=O,nt,9%,nt,nt,nt,nt
O=C1NC(=O)N(c2ccc(F)cc2)C(=O)/C1=C/c1ccsc1,5%,9%,2%,1%,19µM*,-1%
CC(=O)Nc1ccccc1C(=O)OCC(=O)Nc1ncccn1,3%,nt,9%,0%,-1%,-3%
COC(=O)C(O)(c1ccc(NC(=O)c2ccccc2)cc1)C(F)(F)F (stereo unspecified),?,nt,9%,-1%,19µM*,?

# Screens from PubChem.
